# Measurements taken from PubChem BioAssay AID504766 (The Scripps Research Institute Molecular Screening Center, 2011).
# Out of some 340,000 compounds screened, about 3,400 (1%) were called active.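 The calls were made as follows: active = inhibition above the mean over all tested compounds plus 3 SD (cut at about 4.2% in these data); inactive = the rest.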 The full list was thinned out, with actives kept by preference.
# Target: Nuclear receptor subfamily 0 group B member 1 (Homo sapiens) (UniProt P51843)
# Assay: relief of DAX1 transcriptional repression – cell-based, HEK293, Gal4-DAX1, luciferase luminescence, primary screen (AID 504766);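 also: 0% = DAX1-transfected cells with DMSO and 100% = empty-vector control cells with DMSO; inhibition shows as a rise in luminescence from relieved DAX1 repression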
# Conditions: HEK293 Gal4-DAX1 luciferase reporter, at 6.75 µM, stronger effect = higher value
# Sequence of Nuclear receptor subfamily 0 group B member 1 (Homo sapiens) (P51843 207-470 limits assumed): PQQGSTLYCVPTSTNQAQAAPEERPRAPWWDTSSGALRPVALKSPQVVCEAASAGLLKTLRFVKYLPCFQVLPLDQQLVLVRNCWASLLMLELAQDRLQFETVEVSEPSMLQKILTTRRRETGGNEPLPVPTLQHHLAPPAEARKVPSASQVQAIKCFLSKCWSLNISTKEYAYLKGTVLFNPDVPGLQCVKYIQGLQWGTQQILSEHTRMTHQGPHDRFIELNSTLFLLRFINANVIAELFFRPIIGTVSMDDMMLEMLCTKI
row,Structure (SMILES),inhibition
1,CC(Sc1nnnn1C1CCCCC1)C(=O)O (stereo not drawn),-0.46% (inactive)
2,CC(C)c1cc(C(=O)NC2CCCCCC2)c2ccccc2n1,-1.68% (inactive)
3,CCOc1ccc(CCNC(=O)COC(=O)c2ccc(C)c(S(=O)(=O)N3CCOCC3)c2)cc1OCC,-0.65% (inactive)
4,COc1ccc(-c2nnc(SC(C)C(=O)NC3CC3)o2)cc1 (stereo not drawn),1.85% (inactive)
5,COc1ccc(/C=C2\SC(=S)N(CCC(=O)N3CCOCC3)C2=O)cc1OC,-0.88% (inactive)
6,COc1ccc(C(C(=O)NCC2CCCO2)N(C(=O)Cn2nnc3ccccc32)c2ccc(NC(C)=O)cc2)cc1OC (stereo not drawn),-0.65% (inactive)
7,Cc1ccc(/C(N)=N/OC(=O)COc2ccc(Cl)c(C)c2)cc1,-0.49% (inactive)
8,CCOC(=O)c1c(C)[nH]c(C)c1C(=O)COC(=O)/C=C/c1cccc([N+](=O)[O-])c1,0.45% (inactive)
9,Cn1c(CSCC(=O)Nc2ccccc2)nnc1SCc1ccccc1,-0.77% (inactive)
10,O=C(COC(=O)c1cncc(Br)c1)Nc1ccc(S(=O)(=O)N2CCOCC2)cc1,1.32% (inactive)
11,CC(C)CCOc1ccc(C(=O)Nc2cc(S(=O)(=O)N3CCOCC3)ccc2N2CCOCC2)cc1,1.57% (inactive)
12,O=C(N=C1SC2CS(=O)(=O)CC2N1Cc1ccccc1)c1ccccc1 (stereo not drawn),4.11% (inactive)
13,CC1CCC2(CC1)NC(=O)N(CC(=O)NCc1ccco1)C2=O (stereo not drawn),3.52% (inactive)
14,COC(=O)c1ccccc1N=NNc1ccc([N+](=O)[O-])cc1,2.03% (inactive)
15,COc1cc(-c2nnc(NC(=O)CS(=O)(=O)c3ccc(Cl)cc3)o2)cc(OC)c1OC,0.2% (inactive)
16,CCn1c(SCC(=O)Nc2ccc3c(c2)OCCO3)nnc1-c1ccncc1,6.79% (active)
17,Cc1nn(CC(=O)N2CCCCC2)c(=O)c2nn(-c3ccccc3)c(C)c12,0.17% (inactive)
18,N#CCCN1CCN(S(=O)(=O)c2ccc(S(=O)(=O)NC3CCCCC3)cc2)CC1,4.67% (active)
19,CCc1ccccc1NC(=O)CN(c1ccc(OC)cc1OC)S(=O)(=O)c1ccccc1[N+](=O)[O-],5.44% (active)
20,O=C(NN=Cc1ccc([N+](=O)[O-])cc1)C1CC1,0.79% (inactive)
21,O=C(c1cccs1)N1C[C@H](n2cc(C3CC3)nn2)[C@@H](O)C[C@@H]1c1ccccc1,1.63% (inactive)
22,CC1=C(C(=O)Nc2cccc(C(=O)NCC(C)c3ccccc3)c2)SCCO1 (stereo not drawn),3.58% (inactive)

row,Structure (SMILES),inhibition
1,O=C(c1ccco1)N1CCN(Cc2cccc(C(F)(F)F)c2)CC1,4.58% (active)
2,O=C(NCCCn1ccnc1)c1ccccc1F,1.27% (inactive)
3,COc1ccc(CCNC(=O)CSc2nnc3ccc(-c4ccncc4)nn23)cc1,2.31% (inactive)
4,CC1CCN(C(=O)CSc2nnc(-c3ccco3)n2N)CC1,1.88% (inactive)
5,NS(=O)(=O)c1ccc(CNC(=O)c2cc(S(=O)(=O)N3CCOCC3)ccc2N2CCCC2)cc1,-0.73% (inactive)
6,COc1ccc(/C=C2\N=C3CCCN3C2=O)cc1,4.84% (active)
7,COc1ccc(NC(=O)CN2C(=O)CSC2=O)cc1,4.34% (active)
8,COc1ccc(NC2CCCN(C(=O)c3ccccc3-c3ncc[nH]3)C2)cc1 (stereo not drawn),-0.18% (inactive)
9,CCCCCCn1c(=O)n2n(c1=O)C[C@]1(OC(=O)NCc3ccc(OC)c(OC)c3)CN(S(=O)(=O)c3ccc(C)cc3)C[C@]1(O)C2,-0.07% (inactive)
10,Nc1nnc(SCC(=O)Nc2ccc3nc(SCC(=O)Nc4ccccc4)sc3c2)s1,-3.13% (inactive)
11,Cc1ccc([C@H]2N[C@]3(CCCN(Cc4ccccc4)C3=O)[C@H]3C(=O)N(Cc4ccccc4)C(=O)[C@@H]23)cc1,0.82% (inactive)
12,COc1ccc(NC(=O)C[C@H]2C(=O)N(CCc3ccccc3)C[C@@H]2C)cc1,0.1% (inactive)
13,COCC1CCCCN1C(=O)c1cc(COc2ccc(C)c(C)c2)on1 (stereo not drawn),2.51% (inactive)
14,CC(=O)c1ccc(NC(=O)CSC(=S)N2CCCC2)cc1,-0.17% (inactive)
15,COCCNc1ccc(-c2n[nH]c(=O)c3ccccc23)cc1[N+](=O)[O-],-1.07% (inactive)
16,Cc1cc(C)n(-c2ccc3nncn3n2)n1,0.66% (inactive)
17,Cc1ccccc1C#CC1=CC(=O)CC(C)(C)C1,-0.14% (inactive)
18,Cc1nc2cc3c(cc2s1)OCO3,5.8% (active)
19,C[C@@H]1CN([C@H](C)CO)S(=O)(=O)c2ccc(C#C[C@@H](C)O)cc2O[C@@H]1CN(C)Cc1ccc(-c2ccccc2)cc1,-0.61% (inactive)
20,CC1=C(C(=O)N(C)C)CC(CC(=O)NCCN2CCOCC2)C(=O)N1Cc1ccccc1 (stereo not drawn),0.86% (inactive)
21,C[C@@H]1Cn2cnc(C(=O)Nc3ccc(CNC(=O)OC(C)(C)C)cc3)c2C(=O)N1,-0.54% (inactive)
22,COc1ccc(CN2C(=O)C(CC(=O)NC3CCCCC3)CC(C(=O)N3CCOCC3)=C2C)cc1 (stereo not drawn),0.35% (inactive)

row,Structure (SMILES),inhibition
1,COC(=O)/C(C#N)=C/c1occc1C,-0.79% (inactive)
2,CCOc1ccc2cc(C#N)c(SCC(=O)OC)nc2c1,4.25% (active)
3,CCn1c(SCC(=O)NC2CCCC2)nnc1-c1ccoc1C,4.45% (active)
4,O=C(CC12CC3CC(CC(C3)C1)C2)NCc1ccco1,-0.86% (inactive)
5,O=C(C1CCC1)N1CCN(c2ccccc2)CC1,0.59% (inactive)
6,Cc1ccc(/C=N/NC(=S)NC2CCCCC2)o1,4.44% (active)
7,O[C@@H]1C[C@H](c2ccccc2)N(Cc2cccs2)C[C@H]1n1cc(C2CC2)nn1,1.9% (inactive)
8,O=C(/C=C\c1ccc2c(c1)OCO2)NC1(C(=O)Nc2ccc3c(c2)OCCO3)CCCCC1,-0.83% (inactive)
9,Cc1ccc(CN(C)C[C@@H]2OCc3cnnn3CCCC(=O)N([C@@H](C)CO)C[C@H]2C)cc1,0.34% (inactive)
10,C[C@H]1Cn2cnc(C(=O)N[C@H](C)c3ccccc3)c2C(=O)N1,1.52% (inactive)
11,COc1ccc(N2CCN(C(=O)C3CCN(S(=O)(=O)c4ccc(C)cc4)CC3)CC2)cc1,7.45% (active)
12,COc1ccc(-c2ccc(CN3C(CC(C)C)C(=O)N(Cc4cn(CC5CCCCC5)nn4)CCS3(=O)=O)cc2)cc1 (stereo not drawn),1.23% (inactive)
13,COc1ccc(OC)c(NC(=O)C2CCCN2S(=O)(=O)c2ccc3c(c2)CC(C)N3C(C)=O)c1 (stereo not drawn),1.18% (inactive)
14,Cc1ccccc1NC(=O)Cc1nc(COC(=O)C(C)(C)Oc2ccc(Cl)cc2)cs1,-0.05% (inactive)
15,CCc1nnc(NC(=O)c2ccco2)s1,1.93% (inactive)
16,O=C(Nc1ccc(N2CCOCC2)cc1)c1ccc2c(c1)OCO2,1.98% (inactive)
17,Cc1ccc(C(=O)OC2CCCN(C)C2)cc1 (stereo not drawn),1.89% (inactive)
18,COc1ccccc1N1CCN(C(=O)C(=O)N/N=C/c2ccccc2F)CC1,-0.62% (inactive)
19,CCCCOC(=O)c1[nH]c(C)c(C(=O)OC)c1C,2.23% (inactive)
20,O=S1(=O)CCN(Cc2ccccc2Cl)CC1,0.98% (inactive)
21,Cc1onc(-c2ccccc2)c1-c1nnc(COC(=O)c2ccc(N(C)C)cc2)o1,-0.6% (inactive)
22,COc1ccc(OC)c(/C=C/C(=O)OCC(=O)Nc2ccc3c(c2)OCCO3)c1,0.21% (inactive)

row,Structure (SMILES),inhibition
1,COc1ccc(C(=O)NC2=NCCS2)c(OC)c1,0.9% (inactive)
2,CC(=O)c1ccc(OCC(=O)N(C)C2CCS(=O)(=O)C2)cc1 (stereo not drawn),-0.31% (inactive)
3,Cn1nnc(NC(=S)NC(=O)c2ccccc2)n1,0.45% (inactive)
4,Fc1cccc(Cc2noc(CN3CCN(c4cnccn4)CC3)n2)c1,-1.08% (inactive)
5,O=C(Nc1cccc(F)c1)N1C2CCC1CC(O)(c1cccnc1)C2 (stereo not drawn),0.14% (inactive)
6,CCNc1nc(-c2cc3ccccc3o2)cs1,4.56% (active)
7,C[C@@H]1CN([C@@H](C)CO)C(=O)CCCn2cc(nn2)CO[C@H]1CN(C)S(=O)(=O)c1ccc(-n2cccn2)cc1,1.04% (inactive)
8,O=C(Cn1c(=S)nc2ccccn21)N1CCc2ccccc2C1,1.21% (inactive)
9,Cc1cc(Cl)ccc1C(=O)C1CCCN(C(=O)c2ccc3c(c2)OCO3)C1 (stereo not drawn),0.21% (inactive)
10,COc1ccc(OC)c(/C=C/C(=O)c2ccc3c(c2)OCO3)c1,5.49% (active)
11,CN(C)/C=C(/C(=O)c1ccccc1)S(=O)(=O)c1ccc(Cl)cc1,-0.08% (inactive)
12,CC(NC(=O)c1cc(=O)[nH]c2ccccc12)c1ccc(F)cc1F (stereo not drawn),0.16% (inactive)
13,CCn1nnnc1SCC(=O)c1ccc(C)cc1C,-0.2% (inactive)
14,NC(=O)C1(Nc2ccc([N+](=O)[O-])cc2)CCCC1,-1.28% (inactive)
15,N#Cc1ccccc1NC(=O)c1ccc2c(c1)OCO2,2.82% (inactive)
16,S=C1NC(c2ccccc2)=NCN1c1ccc(Br)cc1,-1.46% (inactive)
17,Cc1cc(C)cc(C(=O)NC(=S)Nc2ccc3[nH]c(=O)[nH]c3c2)c1,-1.15% (inactive)
18,O=C(O)CCn1c(Cc2ccccc2)nc2ccccc21,0.63% (inactive)
19,Cc1nc2ccccc2nc1CC(O)(c1ccccc1)c1ccccc1,1.49% (inactive)
20,Cc1ccc(NC(=O)c2sccc2C)cc1[N+](=O)[O-],5.25% (active)
21,CN(C)/C=C(/C(=O)c1ccc(Cl)cc1)S(=O)(=O)c1ccccc1,-0.69% (inactive)
22,Cc1ccc(OCc2nc3ccccc3n2C)cc1,4.76% (active)
